# Measured values: ChEMBL document CHEMBL1157539, “Thousands of chemical starting points for antimalarial lead identification” (Nature, 2010)
# Tested on: Plasmodium falciparum
# Assay: GSK_TCMDC: Inhibition of Plasmodium falciparum Dd2 in whole red blood cells, using parasite LDH activity as an index of growth. Test compounds present at 2uM
# Format: functional
row,SMILES,Inhibition [%]
1,CCc1cc(I)c2c(c1)C(NCCCNc1cc(=O)c3ccccc3[nH]1)CCN2.CS(=O)(=O)O (stereo not given),32
2,CC(C)Cn1c(Sc2ccc(C#N)c([N+](=O)[O-])c2)nnc1-c1ccc(N(C)C)cc1,98
3,Cn1nccc1C(=O)NCCNCc1ccc(-c2ccc(-c3nc4cc(C(F)(F)F)ccc4[nH]3)s2)cc1.O=C(O)C(F)(F)F,99
4,CCCCC(=O)Nc1cc(=O)[nH]c2nc(-c3ccc(Cl)cc3)nn12,77
5,CCOC(=O)CN1Cc2cc(NCc3ccc4ccc5nc(C)[nH]c(=O)c5c4c3)ccc2C1=O,91
6,CC(=O)Nc1csc(-c2cnc(/C=C(\C)C[C@@H]3OC[C@H](C[C@@H]4O[C@H]4[C@@H](C)[C@H](C)O)[C@@H](O)[C@H]3O)o2)c1,8
7,N#Cc1cccc(C(=O)Nc2cccc(-c3ccc(CN4CCC(O)CC4)cc3)c2)c1.O=C(O)C(F)(F)F,2
8,O=C(NCC1CCC(C(=O)NCc2cccc(C(F)(F)F)c2)CC1)c1ccc(O)c(-c2ccc(Cl)c(Cl)c2)c1 (stereo not given),41
9,Cc1ccc(Cc2cnc(CN3CCCCC3)c(O)c2)cc1.Cl,75
10,Cl.Nc1c2c(nc3ccc(NC(=O)CCCCCc4ccccc4)cc13)CCCC2,36
11,O=C(NCCN1CCC(c2ccncc2)CC1)c1ccc(Nc2nccc(Nc3ccc(Oc4ccccc4)cc3)n2)cc1,90
12,CC(C)CNC(=O)c1cncc(-c2ccc(CN3CCC(N4CCCC4)CC3)cc2)c1.O=C(O)C(F)(F)F,42
13,O=C(/C=C/c1ccc(Cl)c(Cl)c1)NCCCCCN1CC[C@H](NC(=O)c2sc3ccccc3c2Cl)C1,3
14,COc1ccc(-c2cccc(NC(=O)c3cccc(Cl)c3)c2)cc1CN(C)CCN(C)C.O=C(O)C(F)(F)F,73
15,CN(C)C(=O)c1ccc(CN(Cc2cccc(OC(C)(C)C)c2)Cc2ccc3c(c2)OCCO3)cc1,96
16,CN1CCN(CCCNCc2cccc(Nc3nccc(Nc4ccc(Oc5ccccc5)cc4)n3)c2)CC1,80
17,O=C(NCCCCCN1CCC(c2c[nH]c3ccccc23)CC1)Nc1ccc(I)cc1,0
18,Cc1[nH]c(C)c(-c2ccc(-c3cccc(OC(F)(F)F)c3)nc2)c(=O)c1Cl,97

row,SMILES,Inhibition [%]
1,CC(C)N1CCC(N(Cc2ccc(-c3ccc(C(F)(F)F)cc3)cc2)C(=O)Cn2c(CCc3cccc(F)c3F)cc(=O)c3ccccc32)CC1.O=C(O)C(O)C(O)C(=O)O,73
2,COc1cc2c(cc1OC)C(C(=O)c1ccccc1)=NCC2.Cl,62
3,O=C(Cc1c[nH]cn1)Nc1cccc(-c2ccc(-c3nc4cc(F)ccc4[nH]3)s2)c1,94
4,COc1ccc(C(c2ccc(N(C)C)cc2)c2ccc(N(C)C)cc2)cc1,99
5,O=C(Nc1ccc(F)cc1)c1cnc(N2CCN(c3ccncc3)CC2)c(Cl)c1.O=C(O)C(F)(F)F,81
6,O=C(/C=C/c1ccc(Cl)c(Cl)c1)NCCCCCN1CCC(NC(=O)c2cccc(Cl)c2)CC1,23
7,CCC/C=C/c1c(CNCCCNc2cc(=O)c3ccccc3[nH]2)sc(CC)c1Br.Cl,71
8,COc1cc2nc(N3CCC(CNC(=O)c4ccc(-c5ccc(C(F)(F)F)cc5)cc4)CC3)nc(N)c2cc1OC,100
9,COc1cc(/C=N/Nc2nc(Nc3ccccc3)nc(Nc3ccccc3)n2)ccc1OCc1ccccc1[N+](=O)[O-],18
10,CC[C@H](NC(=O)c1c(CN2CCC(N3CCCCC3)CC2)c(-c2ccccc2)nc2cc(O)ccc12)c1ccccc1,13
11,Cc1cc(-c2cnc(N)c(-c3ccc(N4CCN(C)CC4)cc3)c2)cc(C)c1O,99
12,Cc1nc(N)nc(N)c1OCCCOc1cccc(Cl)c1Cl.Cl,95
13,COc1ccc(NC(=O)Nc2cc(C)nc3cccnc23)cc1Cn1ccnc1,41
14,O=C(c1cccs1)N1CCN(c2ccc([N+](=O)[O-])c(NC3CC3)c2)CC1,95
15,O=C(N[C@@H](CC1CCCCC1)C(=O)NCCN1CCCC1)c1ccc(O)c(-c2cccc(C(F)(F)F)c2)c1,55
16,OCCN1CCN(c2nc(Nc3cccc(F)c3)c3cnn(-c4ccccc4)c3n2)CC1,76
17,O=C(Nc1ccc(-c2nc3ccccc3[nH]2)cc1)c1ccc(N2CCOCC2)c([N+](=O)[O-])c1,28
